From PubChem BioAssay (NCATS)
Results filed as inconclusive are left out. Calls of active or inactive are those of the source. The call rests on the fitted dose curve; in most records, active means well fitted inhibition curve with a large enough effect; inconclusive means small, poorly fitted or top-dose-only effect; inactive means flat fitted curve, though single readings scatter.

Experiment: P-glycoprotein substrates identified in KB-8-5-11 adenocarcinoma cell line, qHTS therapeutic library screen (AID 1346987); further: nearly all actives have a fitted effect of over 65% in size
Conditions: KB-8-5-11 (P-gp overexpressing) viability, CellTiter-Glo, 72 h; series mostly up to 44.5 µM; activity change, negative = cytotoxicity: at the top concentration
Summary of the method: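 KB-8-5-11, a colchicine-selected P-gp-overexpressing KB-3-1 subline, was grown without colchicine for the assay. Cells were seeded at 500 cells/well, dosed in concentration-response and incubated 72 h at 37 degree C, 5% CO2. Viability was read by CellTiter-Glo luminescence.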
On the % scale 0 is the no-effect control and ±100 the full control effect.

SMILES	activity change, negative = cytotoxicity	outcome
Cc1ccc(C)c(NC(=O)CNS(=O)(=O)c2ccc3[nH]c(=O)oc3c2)c1	3.66% (inactive)	
COc1ccc(S(=O)(=O)Nc2nc(-c3cccc([N+](=O)[O-])c3)cs2)cc1OC		inactive
C[C@@H](NC(=O)c1cc(C(=O)N[C@@H](Cc2ccccc2)[C@H](O)CNC2CC2)cc(N(C)S(C)(=O)=O)c1)c1ccccc1	5.37% (inactive)	
COC(=O)c1ccccc1O[C@@H]1O[C@H](CO[C@@H]2OC[C@@H](O)[C@H](O)[C@H]2O)[C@@H](O)[C@H](O)[C@H]1O		inactive [at 17.3 µM]
CC(=O)NC1C(OC2CCC3(C)C(CCC4(C)C3CC=C3C5CC(C)(C)CCC5(C(=O)O)C(O)CC34C)C2(C)C)OC(CO)C(O)C1O (configuration not stated)	-5.63% [at 17.3 µM] (inactive)	
OC[C@H]1O[C@@H](O[C@H]2[C@H](O)[C@@H](CO)O[C@@H](OCc3ccccc3)[C@@H]2O[C@@H]2OC[C@](O)(CO)[C@H]2O)[C@H](O)[C@@H](O)[C@@H]1O		inactive [at 17.3 µM]
CC(C)(O)c1ccc2c(c1)C(=O)C[C@H]1[C@](C)(C(=O)O)CCC[C@]21C		inactive
C/C1=C\CC(C)(C)/C=C/C/C(C(=O)O)=C/CC1	-18.5% (inactive)	
CC(C)C[C@H](NC(=O)[C@@H]1O[C@H]1C(=O)O)C(=O)NCCCCN=C(N)N	-7.76% (inactive)	
CCC[C@H](N[C@@H](C)C(=O)N1[C@H](C(=O)O)C[C@@H]2CCCC[C@@H]21)C(=O)O	-6.94% (inactive)	
CC1(C(=O)O)CCCC2(C)C3CCC4CC3(CCC12)CC4C(=O)O (configuration not stated)		inactive
CC1(C)CCC2(C(=O)O)CCC3(C)C(=CCC4C5(C)CCC(O)C(C)(CO)C5C(O)CC43C)C2C1 (configuration not stated)		inactive [at 17.3 µM]
